NPSR antag = blocks cAMP signaling of the human neuropeptide S receptor; Q6W5P4; CHO-NPSR cells, cAMP TR-FRET, antagonist mode; Potency, µM (series often up to 38.3 µM), most hits filed as inhibitors; hit rate 1% among 220,000; note: nearly all actives have a fitted effect of over 50% in size
Target sequence (Q6W5P4 whole entry, looked up): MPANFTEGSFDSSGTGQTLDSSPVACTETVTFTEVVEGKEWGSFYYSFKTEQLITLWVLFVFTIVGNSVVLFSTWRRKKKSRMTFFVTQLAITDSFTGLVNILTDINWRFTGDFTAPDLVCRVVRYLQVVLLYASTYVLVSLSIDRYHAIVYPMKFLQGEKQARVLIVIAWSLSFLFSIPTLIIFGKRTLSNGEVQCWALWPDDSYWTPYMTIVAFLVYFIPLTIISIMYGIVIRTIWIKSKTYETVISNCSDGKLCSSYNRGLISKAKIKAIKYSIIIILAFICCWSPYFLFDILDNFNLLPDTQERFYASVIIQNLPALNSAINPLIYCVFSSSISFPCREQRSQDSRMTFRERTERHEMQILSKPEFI
Sfp PPTase inh = blocks B. subtilis Sfp PPTase activity | hit rate 3.5% among 310,000 | Potency, µM, hits mostly inhibitors | Q9F4F7 | Biochemical Sfp PPTase activity, qHTS;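 note: the enzyme is Sfp with the accession as filed and its product quenches rhodamine fluorescence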
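With Hepes-Na pH 7.6 buffer containing 10 mM MgCl2, Sfp (15 nM) modified BHQ-2-YbbR (12.5 uM) using rhodamine-CoA (5 uM). Two reads 30 minutes apart at 525/598 nm yielded each well's rate.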
Coupling enz = coupling enzyme interference in Giardia aldolase counter-screen; AID 2472; hit rate 0.67% among 290,000; activity change, negative = inhibition, % at 58.2 µM, hits read low; coupling enzyme system counterscreen, AmpLite Red fluorescence; in the data active = activity change below about -30%
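Counterscreen lacking aldolase: glyceraldehyde-3-phosphate coupling-enzyme reagent preincubated 10 min at RT with compound (at 57.5 uM final), then substrate/coupling system with AmpLite Red added; fluorescence read at 525/598 nm after 20 min RT.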
ALDH1A1 inh = blocks purified human ALDH1A1 activity; P00352; Purified ALDH1A1, NADH fluorescence, propionaldehyde substrate; Potency, µM (highest dose often 75.3 µM), usual class: inhibitors; hit rate 7.3% among 220,000; AID 1030; active = well fitted inhibition curve with a large enough effect, not every such curve was filed as active; inconclusive = small, poorly fitted or top-dose-only effect, or another doubt; inactive = no such curve, though single readings can be large or run the other way
GoLoco inh red = inhibitors of human Gai1-RGS12 GoLoco interaction (red fluorophore); Potency, µM (series often up to 61.6 µM), usual class: inhibitors; Gai1:RGS12 GoLoco peptide FP, rhodamine, 10 min; AID 880; P63096; hit rate 0.44% among 230,000; active = well fitted inhibition curve with a large enough effect, not every such curve was filed as active; inactive = no such curve, though single readings can be large or run the other way; note: nearly all actives have a fitted effect of over 30% in size
KDM4E inh = JMJD2E (human) inhibition. Potency, µM (doses to about 57.1 µM), usual class: inhibitors. AID 2147. hit rate 1.6% among 230,000. JMJD2E catalytic domain, FDH-coupled NADH fluorescence (FDH is formaldehyde dehydrogenase). B2RXH2; active = well fitted inhibition curve with a large enough effect, not every such curve was filed as active; inconclusive = small, poorly fitted or top-dose-only effect, or another doubt; inactive = no such curve, though single readings can be large or run the other way; note: nearly all actives have a fitted effect of over 50% in size
Of the large screens only hits and unclear results are named; the others gave an inactive call; ! = a repeat was not active. A selection: hits, their analogues and other compounds. The true share with any hit is near 8.5%. Unless noted, calls come from the whole dose curve; as a rule, active = well fitted curve in the direction sought with a large enough effect; inconclusive = small, poorly fitted or top-dose-only effect, or another doubt; inactive = no such curve, though single readings can be large; an effect the other way counts as inactive or inconclusive.

Cc1ccc(CNC(=O)C2CCCN(c3ncnc4c3nc3n4CCCCC3)C2)cc1 (stereo not given)	none (no result: NPSR antag, ALDH1A1 inh, GoLoco inh red, KDM4E inh)
Cc1cccc(S(=O)(=O)NC2CCCCCCC2)c1	none (no result: NPSR antag, ALDH1A1 inh, GoLoco inh red, KDM4E inh)
Cc1ccc(NC(=O)C[n+]2ccn(C3=C([O-])c4ccccc4C3=O)c2)cc1	ALDH1A1 inh inconclusive
COc1cccc(-n2c(SCC(=O)NC3CCCC3)nnc2-c2ccco2)c1	ALDH1A1 inh inconclusive
Cc1ccc(NC(=O)CNc2cc(S(=O)(=O)N3CCOCC3)ccc2NCC2CCCO2)cc1F (stereo not given)	none (no result: NPSR antag, Coupling enz, ALDH1A1 inh, GoLoco inh red, KDM4E inh)
OCCCc1nc2n(n1)C(c1ccccc1Cl)C=C(c1cccs1)N2 (stereo not given)	Sfp PPTase inh 50µM, ALDH1A1 inh inconclusive, KDM4E inh inconclusive
O=C(CC1(O)C(=O)Nc2cc(Cl)cc(Cl)c21)c1ccncc1 (stereo not given)	ALDH1A1 inh 13µM
O=C(NC(=S)NC1CCS(=O)(=O)C1)c1ccccc1Br (stereo not given)	none (no result: NPSR antag, Coupling enz, ALDH1A1 inh, GoLoco inh red, KDM4E inh)
Clc1ccc(/C(Cc2nc3ccccc3[nH]2)=N\Nc2ccccc2)cc1	NPSR antag inconclusive, ALDH1A1 inh 4.5µM, KDM4E inh 22µM
CCCCC(c1nnnn1Cc1ccco1)N1CCN(C(=O)c2ccco2)CC1 (stereo not given)	ALDH1A1 inh 14.1µM
O=C(CN1CCN(c2ccc(F)cc2)CC1)Nc1nnc(-c2ccccc2)s1	ALDH1A1 inh 28µM
c1ccc2c(c1)ncc1cccn12	ALDH1A1 inh inconclusive, KDM4E inh inconclusive
CC(C)CC(C)N1CCC(n2nccc2NC(=O)CCc2ccccc2)CC1 (stereo not given)	none (no result: NPSR antag, ALDH1A1 inh, GoLoco inh red, KDM4E inh)
NC(=O)c1c(NC(=O)C2CCCO2)sc2c1CCC2 (stereo not given)	ALDH1A1 inh 22µM
CS(=O)(=O)N1CC(C(=O)NC2CCCC2)Oc2ccc(Cl)cc21 (stereo not given)	ALDH1A1 inh 10µM
N#Cc1c(SCC(N)=O)nc(-c2ccccc2)c2c1CCCC2	ALDH1A1 inh 22.4µM
CC1=C/C(=N\N=C2\NC(=O)C(CC(=O)Nc3ccccc3)S2)CC(C)(C)C1 (stereo not given)	none
Cc1cc(C)nc(Sc2ccc(C=O)cc2[N+](=O)[O-])n1	ALDH1A1 inh 7.1µM
O=C(CSCc1ccco1)Nc1cc(C(F)(F)F)ccc1N1CCOCC1	NPSR antag inconclusive, Sfp PPTase inh 56µM, ALDH1A1 inh 7.1µM
COc1ccc(NC(=O)Cn2c(=O)n(-c3ccc(OC)cc3OC)c(=O)c3c(C)c(C)sc32)cc1	ALDH1A1 inh inconclusive
COc1ccc(C(=O)NC2CC(C)(C)Cc3occc32)cc1 (stereo not given)	ALDH1A1 inh inconclusive
Cc1ccc(-n2c(-c3ccncc3)n[nH]c2=S)cc1	none
C/C(=N\NC(=O)c1cc2ccccc2cc1O)c1cc2ccccc2o1	GoLoco inh red 25µM (no result: ALDH1A1 inh)
CCCCCCCCCCOC(=O)Cn1c(COc2cccc(C)c2)[n+](C)c2ccccc21	Sfp PPTase inh 56.2µM (no result: NPSR antag, ALDH1A1 inh, GoLoco inh red, KDM4E inh)
COc1ccccc1NC(=O)C1CCCN1C(=O)Nc1ccc(F)cc1 (stereo not given)	none (no result: NPSR antag, ALDH1A1 inh, GoLoco inh red, KDM4E inh)
CCn1c(SCC(=O)NCc2cccs2)nnc1-c1cccs1	none
CCN(CC)S(=O)(=O)c1ccc(C(=O)Nc2ccc(Cc3ccncc3)cc2)cc1	NPSR antag inconclusive, ALDH1A1 inh inconclusive
COc1ccc(CN2CCN(CCC(C)C)C(CCO)C2)cc1Cn1cncn1 (stereo not given)	none
Cc1[nH]c2ccc(-c3n[nH]c(=S)n3C)cc2c1C	KDM4E inh inconclusive
O=P(OCC1CC1)(c1ccccc1)c1ccccc1	none
Cc1noc(NS(=O)(=O)c2ccc(N/C=C\C(=O)c3ccc(Br)cc3)cc2)c1C	NPSR antag inconclusive, Sfp PPTase inh 70.8µM
COC(=O)c1cc(Nc2cc(C)c3c(O)cccc3n2)cc(C(=O)OC)c1	none (no result: ALDH1A1 inh)
O=C(NC(=S)Nc1ccc(CN2CCOCC2)cc1)c1ccc2c(c1)OCCO2	Sfp PPTase inh inconclusive (no result: ALDH1A1 inh)
Cc1cc(C)nc(N/C(=N/S(=O)(=O)Cc2ccccc2)Nc2ccccc2)n1	ALDH1A1 inh 13µM
O=C1CC(N2CCN(c3ccc(F)cc3)CC2)C(=O)N1Cc1cccs1 (stereo not given)	ALDH1A1 inh 14.1µM
COc1ccc(/C=N/n2cnn(Cc3ccccc3Cl)c2=S)cc1	Sfp PPTase inh 25µM, ALDH1A1 inh 10µM

High-throughput results: PubChem, National Center for Advancing Translational Sciences (NCATS)
